In all, about 310,000 compounds went through this assay and about 17,000 (5.5%) were called active. Where a call stands in place of a potency, no number is given. Inconclusive results (about 11%) are left out. Only a selection was taken, and actives are over-represented in it overall. A number with no mark means an inactive call. Calls follow the shape of the dose curve; as a rule, active = well fitted inhibition curve with a large enough effect; inconclusive = small, poorly fitted or top-dose-only effect, or effect the other way; inactive = no such curve, though single readings can be large or run the other way.
Biological target: Nuclear receptor ROR-gamma (Mus musculus) (UniProt P51450)
Sequence (P51450 whole entry, looked up): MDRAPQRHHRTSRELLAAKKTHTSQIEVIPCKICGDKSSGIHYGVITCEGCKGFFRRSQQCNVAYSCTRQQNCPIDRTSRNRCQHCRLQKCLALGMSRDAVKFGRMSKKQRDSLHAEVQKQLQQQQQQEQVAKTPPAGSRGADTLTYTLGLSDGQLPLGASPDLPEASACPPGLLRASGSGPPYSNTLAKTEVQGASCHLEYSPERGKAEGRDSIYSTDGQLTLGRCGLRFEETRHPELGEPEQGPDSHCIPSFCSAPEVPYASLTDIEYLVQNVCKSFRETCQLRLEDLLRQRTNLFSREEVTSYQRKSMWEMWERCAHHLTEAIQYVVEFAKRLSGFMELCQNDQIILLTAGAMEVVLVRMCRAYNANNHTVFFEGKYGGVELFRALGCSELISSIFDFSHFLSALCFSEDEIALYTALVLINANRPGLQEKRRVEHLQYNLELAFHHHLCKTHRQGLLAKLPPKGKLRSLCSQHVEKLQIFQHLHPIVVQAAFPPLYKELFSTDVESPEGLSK
Assay: qHTS for inhibitors of ROR gamma transcriptional activity; also: nearly all actives have a fitted effect of over 60% in size
Settings: Drosophila S2 Gal4-RORgamma UAS-luciferase reporter, 20 h; series mostly up to 53.6 µM
Summary of the method: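 Stable Schneider cell line, Gal4 DNA-binding domain fused to ROR gamma, UAS-luciferase. Cmpd 1 hr RT → CuSO4 700 uM final → 20 hr RT → luciferase reagent 10 min → luminescence.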
Potency is read from the fitted curve at half-maximal effect.

CCC1=Nc2cc(C(=O)NCCCN3CCOCC3)ccc2Sc2ccc(Br)cc21 was tested. Which Potency did it give?
The Potency was “inactive”.

For S=c1[nH]nc(-c2cccs2)n1/N=C/c1cn(-c2ccccc2)nc1-c1ccc(Cl)cc1, which Potency is on record?
The Potency was “inactive”.

Which Potency does the source give for COc1ccc(/C=C/c2c(-c3cccc(C)c3)oc3ccc(-c4ccc5c(c4)OCO5)cc23)cc1 here?
The Potency was “inactive”.

With O=C(CN1CCc2cc3c(cc2C1)OCCCO3)Nc1ccccc1 as the compound, how does the Potency read?
Its Potency is “inactive”.

With O=C(N/N=C/c1ccc2c(c1)OCO2)C(=O)N1CCCC1 as the compound, how does the Potency read?
The Potency was “inactive”.

How did the Potency turn out when O=C(Nc1ccn(Cc2ccccc2)n1)c1cccc(F)c1 was run?
The Potency was “inactive”.

How did the Potency turn out when COc1ccc(-c2cn3ccc(C)cc3n2)cc1 was run?
The Potency was 3.16 µM (active).

For S=C(NCc1ccco1)Nc1ccc2c(c1)OCCO2, which Potency is on record?
The Potency was “inactive”.

With CN1C(=O)CN2CCc3ccccc3C2c2cc(Cl)ccc21 (stereo not drawn) as the compound, how does the Potency read?
The Potency was “inactive”.

With CC(=O)N(CCCN(C)C)c1nc2ccc(C)cc2s1 as the compound, how does the Potency read?
Its Potency is “inactive”.

With CCCc1[nH]nc2c1C(c1ccc(Br)s1)C(C#N)=C(N)O2 (stereo not drawn) as the compound, how does the Potency read?
Its Potency is 12.6 µM (active).

How did the Potency turn out when Cc1cc(C)cc(NC(=S)NCCCN2CCOCC2)c1 was run?
The Potency was “inactive”.

How did the Potency turn out when CCc1ccc(Oc2coc3cc(O)ccc3c2=O)cc1 was run?
The Potency was “inactive”.

Cc1ccc(-c2csc(NC(=O)c3cnccn3)n2)cc1C was tested. Which Potency did it give?
Its Potency is 2.24 µM (active).

Cc1c(CN2CC[C@@H](N3CCN(c4ccccn4)CC3)[C@H](O)C2)[nH]c2ccc(F)cc12 was tested. Which Potency did it give?
Its Potency is “inactive”.

Which Potency does the source give for CN(CC(=O)Nc1c(Cl)cccc1Cl)C(=O)c1ccncc1 here?
Its Potency is “inactive”.

How did the Potency turn out when N#CC1=C(N)Oc2[nH]c(=S)[nH]c(=O)c2C12C(=O)Nc1ccccc12 (stereo not drawn) was run?
The Potency was “inactive”.

Which Potency does the source give for CC1=NN(Cc2ccccc2)C(=O)/C1=C/c1ccc(N(C)C)cc1 here?
Its Potency is “inactive”.

With CC(C)(C)OC(=O)CNC(=O)c1[nH]cnc1C(=O)N[C@@H](Cc1ccccc1)C(=O)OCc1ccccc1 as the compound, how does the Potency read?
Its Potency is “inactive”.

COc1cc(/C=N/NC(=O)c2ccccc2)ccc1OS(=O)(=O)c1ccccc1 was tested. Which Potency did it give?
Its Potency is “inactive”.

How did the Potency turn out when CC(C)C(=O)Nc1cccc(NC(=O)c2ccc([N+](=O)[O-])cc2Cl)c1 was run?
The Potency was “inactive”.

COCCCNC(=O)c1c(F)c(F)c(F)c(F)c1F was tested. Which Potency did it give?
The Potency was “inactive”.

Which Potency does the source give for O=C(C[n+]1ccccc1)N/N=C/c1ccc(O)cc1 here?
The Potency was “inactive”.

Which Potency does the source give for O=S(=O)(c1ccccc1)c1nc(Cc2ccccc2)oc1N1CCOCC1 here?
The Potency was “inactive”.

For Cc1cccc(OCCNC(=S)NC(=O)c2cccnc2)c1, which Potency is on record?
The Potency was 10 µM (active).

How did the Potency turn out when O=C(Nc1nc(-c2ccc(-c3ccccc3)cc2)cs1)c1cnccn1 was run?
Its Potency is 1.12 µM (active).

How did the Potency turn out when COc1ccc(S(=O)(=O)N2CCOCC2)cc1C(=O)NC1CCCCC1 was run?
The Potency was “inactive”.

For COc1cccc(C2CC(c3cccs3)=NN2C(=O)CSC2=NCCS2)c1OC (stereo not drawn), which Potency is on record?
The Potency was “inactive”.

With COc1ccccc1NC(=O)c1ccc(C)s1 as the compound, how does the Potency read?
Its Potency is “inactive”.

How did the Potency turn out when CCCNC(=S)N1CCC(NC(=O)c2ccc(OC)cc2)CC1 was run?
The Potency was “inactive”.

How did the Potency turn out when O=C(N/N=C/c1ccco1)c1ccc(NC(=O)C2CC2)cc1 was run?
The Potency was “inactive”.

Which Potency does the source give for CCCc1cc(-c2n[nH]c(=S)n2Cc2ccccc2)cs1 here?
The Potency was 4.47 µM (active).

With COc1cccc(OC)c1C(=O)NC(=S)Nc1ccc(N2CCOCC2)c(Cl)c1 as the compound, how does the Potency read?
Its Potency is 8.91 µM (active).

Which Potency does the source give for COc1ccc(-c2nnc(SCC(=O)c3cccs3)o2)c(OC)c1 here?
Its Potency is “inactive”.

How did the Potency turn out when Cc1cc(O)ccc1-c1cnc2ccccc2n1 was run?
The Potency was “inactive”.

How did the Potency turn out when COc1ccc(CN2CCN(Cc3ccc(OC)c(OC)c3OC)CC2)cc1 was run?
Its Potency is “inactive”.

How did the Potency turn out when CN(C(=O)c1cccc(OC2CCN(S(=O)(=O)N(C)C)CC2)c1)C1CCOC1 (stereo not drawn) was run?
Its Potency is “inactive”.

CCC1(C)Cc2c(sc3nc(SC)nc(N)c23)CO1 (stereo not drawn) was tested. Which Potency did it give?
Its Potency is “inactive”.

For N#Cc1c(-c2ccccc2)cc(-c2ccccc2)nc1SCC(=O)O, which Potency is on record?
The Potency was “inactive”.

With CC1(C)C2CC=C(/C=N/NC(=O)C3CC3)C1C2 (stereo not drawn) as the compound, how does the Potency read?
Its Potency is “inactive”.

How did the Potency turn out when C=CCNC(=S)N1CCc2[nH]c3ccccc3c2C1 was run?
Its Potency is “inactive”.

Cc1cccc(S(=O)(=O)N2CN(CC3CCCO3)c3nc4ccccc4nc32)c1 (stereo not drawn) was tested. Which Potency did it give?
Its Potency is “inactive”.

How did the Potency turn out when O=C(CCCCCn1c(=S)[nH]c2ccsc2c1=O)NC1CCCCC1 was run?
The Potency was 11.2 µM (active).

How did the Potency turn out when CNC(=O)c1ccsc1NC(=O)c1ccc(S(=O)(=O)N2CCOCC2)cc1 was run?
The Potency was “inactive”.

For COc1ccc(Cc2nnc(NC(=O)c3cc(OC)c(OC)c(OC)c3)s2)cc1OC, which Potency is on record?
Its Potency is 7.08 µM (active).

For CC(C)(C)Nc1c(N)c(=O)oc2ccccc12, which Potency is on record?
The Potency was “inactive”.

How did the Potency turn out when COc1ccc(-c2noc(CCCC(=O)NC3CCCC3)n2)cc1OC was run?
The Potency was “inactive”.

CC(C)CC(=O)NC(=S)Nc1ccc(F)cc1F was tested. Which Potency did it give?
The Potency was “inactive”.

Which Potency does the source give for COc1ccc(C(O)(C2CCCCC2)C(CN2CCCC2)c2ccccc2)cc1 (stereo not drawn) here?
The Potency was “inactive”.

With COc1ccc(NC(=O)N2CCC(Cc3ccccc3)CC2)cc1 as the compound, how does the Potency read?
The Potency was “inactive”.

For CCOC(=O)N1CCN(Cc2nc3cc(NC(C)=O)ccc3n2C)CC1, which Potency is on record?
Its Potency is “inactive”.

For COc1ccc(-c2cc(C(F)(F)F)nc(SCC(=O)Nc3ccc4c(c3)OCO4)n2)cc1OC, which Potency is on record?
Its Potency is “inactive”.

How did the Potency turn out when COc1ccc(CNC(=O)C2CCN(C(=O)c3ccco3)CC2)cc1 was run?
The Potency was “inactive”.

For CCOC(=O)c1ccc(NC2Nc3cc(C)nn3S2)cc1 (stereo not drawn), which Potency is on record?
Its Potency is “inactive”.

With O=C(NCc1cccs1)c1ccc(CS(=O)Cc2ccccc2Cl)o1 (stereo not drawn) as the compound, how does the Potency read?
The Potency was “inactive”.

For O=C(O)CC(c1ccccc1F)N1Cc2ccccc2C1=O (stereo not drawn), which Potency is on record?
The Potency was “inactive”.

COc1ccc(C(=O)NC2=NCCS2)c(OC)c1 was tested. Which Potency did it give?
The Potency was 11.2 µM (active).

With COc1ccc(/C=N/Nc2cc(N3CCOCC3)nc(C)n2)c(OC)c1 as the compound, how does the Potency read?
The Potency was “inactive”.

With NC(=O)c1ccc(Nc2ccc3c(c2)CCC3)c([N+](=O)[O-])c1 as the compound, how does the Potency read?
The Potency was “inactive”.

Which Potency does the source give for O=C1c2ccccc2NC(c2ccc(-c3cccc(Cl)c3)o2)N1O (stereo not drawn) here?
The Potency was 11.2 µM (active).

Which activity change, negative = inhibition does the source give for Cc1ccccc1-c1ccc(C(=O)O)s1 here?
Its activity change, negative = inhibition is -6.92% [at 96.6 µM].

How did the Potency turn out when COc1cc2c(cc1OC)CN(CC(=O)Nc1ccc(F)cc1)CC2 was run?
Its Potency is “inactive”.

For O=C(Cc1ccc(Br)cc1)N1CCN(c2ccccn2)CC1, which Potency is on record?
The Potency was “inactive”.

Which Potency does the source give for CC(C)c1ccc(NC(=S)NNc2ccc(Cl)c(C(=O)O)c2)cc1 here?
The Potency was “inactive”.

For COc1cc([N+](=O)[O-])cc([N+](=O)[O-])c1NC(=O)N1CCOCC1, which Potency is on record?
Its Potency is “inactive”.

CC(=O)/C(=N\Nc1ccc(Cl)cc1Cl)Sc1cccc2cccnc12 was tested. Which Potency did it give?
The Potency was 3.16 µM (active).

How did the Potency turn out when FC(F)(F)Oc1ccc(NC(=S)NCc2ccccc2)cc1 was run?
Its Potency is 7.08 µM (active).

For CC(=O)Nc1cccc(OCC(=O)/C=C2\N(C)c3ccccc3C2(C)C)c1, which Potency is on record?
Its Potency is 7.08 µM (active).

— PubChem BioAssay AID2551 (National Center for Advancing Translational Sciences (NCATS), 2010)
